Assay results published in PubChem BioAssay AID602449 (Sanford-Burnham Center for Chemical Genomics, 2012).
The whole screen tested about 360,000 compounds, of which about 5,000 (1.4%) were called active. The list comes from a sample in which actives are over-represented; it also holds similar structures and randomly drawn compounds. A number with no mark means an inactive call.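 Rule for the calls: active = inhibition of 50% or more, scaled per plate between neutral and stimulator controls; inactive = the rest.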

experiment: mitochondrial permeability transition pore inhibitors, primary screen, biochemical, isolated mouse mitochondria, absorbance (AID 602449); conditions: Ca2+ swelling absorbance, 30 min, at 10 µM, stronger effect = higher value;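 note: 0% = DMSO wells given calcium and 100% = 1 mM EGTA wells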

Row | Structure (SMILES) | inhibition
1 | CCn1c(NC(=O)c2ccccc2)c(-c2cccs2)c(=O)c2ccccc21 | 1.4%
2 | O=[N+]([O-])c1cccc(C=NN=Cc2ccccc2O)c1 | 2.1%
3 | O=c1c2cc(Br)ccc2nc(-c2cccc(Cl)c2)n1O | 0.6%
4 | O=C(NC1CCN(Cc2ccccc2)CC1)c1cc(Br)c(Br)[nH]1 | 66.2% (active)
5 | Cc1cccc(NC(=O)Nc2cccc(Oc3c(F)c(F)c(F)c(F)c3F)c2)c1 | 93.2% (active)
6 | COc1ccccc1N1CC(C(=O)Nc2nnc(SCC(=O)NC(C)C)s2)CC1=O (configuration not stated) | 0.4%
7 | COc1ccc(Cn2c(=O)sc3ccccc32)cc1OC | 72.6% (active)
8 | O=C(O)C(CCc1ccccn1)c1ccccc1 (configuration not stated) | 0.6%
9 | Cc1cccc(NC(=S)Nc2ccc(Cl)c(Cl)c2)c1 | 101% (active)
10 | COC(=O)c1ccc(OCC(O)CN(CCO)CC(O)Cn2ccc3ccccc32)cc1 (configuration not stated) | 0%
11 | COc1ccc(C(=O)NC2CCCc3c2cnn3-c2cccc(C)c2C)c(OC)n1 (configuration not stated) | 71% (active)
12 | O=C1c2ccccc2C2=Nc3ccccc3SC(c3ccccc3F)C12 (configuration not stated) | 93.3% (active)
13 | CC(C)CNC(=S)Nc1ccc(F)cc1 | 2.1%
14 | CSCC[C@H](NC(=O)N1CCn2c1nc1ccccc12)C(=O)NCc1ccc2c(c1)OCO2 | -2.6%
15 | COc1cc(C(=O)NCC(=O)N2CC=C(c3ccccc3)CC2)cc(OC)c1OC | 0%
16 | CCC(C)(C)NC(=O)CN(C(=O)CCC(=O)Nc1nccs1)c1ccc2c(c1)OCO2 | 0.4%
17 | Cc1ccc(C)c(NC(=O)COC(=O)Cn2c(C)csc2=O)c1 | -0.7%
18 | CSCCC(NC(=O)COc1ccccc1)C(=O)OCC(=O)c1cc2ccccc2o1 (configuration not stated) | 0%
19 | CCOC(=O)C1CSC(CC(=O)Nc2ccc(OCC)cc2)C(=O)N1 (configuration not stated) | 3.6%
20 | Cc1cc(C)cc(OCC(=O)Nc2cc(NC(=O)COc3cc(C)cc(C)c3)cc(C(=O)O)c2)c1 | 1.6%
21 | COc1ccc(S(=O)(=O)NCCCCOc2ccc(Cl)cc2)cc1 | 98.5% (active)
22 | CCN(CC(=O)NCCCN1CCOCC1)S(=O)(=O)c1cc(Cl)ccc1Cl | -1.1%
23 | CSc1nccc(NC(=O)c2ccc(C(C)(C)C)cc2)n1 | 95.6% (active)
24 | O=C(COc1ccc(Cl)cc1)Nc1ccc2c(c1)OCO2 | -0.4%
25 | C=CCNC(=O)CCCC(=O)NCC=C | 1.2%
26 | COc1ccc(NC(=O)CN(C)C(=O)c2ccc(NC3CC3)c([N+](=O)[O-])c2)cc1 | 0.5%

Row | Structure (SMILES) | inhibition
27 | FC(F)(F)c1cccc(NC(=S)Nc2cccc(Cl)c2)c1 | 97.6% (active)
28 | Brc1ccccc1/C=N/Nc1nc2ccccc2o1 | 1.1%
29 | O=C(CSc1ccc(-c2ccco2)nn1)NCc1ccc2c(c1)OCO2 | -0.3%
30 | COc1ccc(C(C)NC(=O)C2CCCC2)cc1 (configuration not stated) | 0.1%
31 | COc1ccc(N2CCN(C(=O)CCc3nc(-c4ccc(C)cc4)no3)CC2)cc1 | -0.2%
32 | Cc1ccc(C(=O)N2CCN(C3CCCCC3)CC2)s1 | -0.6%
33 | O=C(Cc1ccc(-n2c(=O)[nH]c3ccccc3c2=O)cc1)N1CCN(c2cccc(Cl)c2)CC1 | 53% (active)
34 | C[C@H](NS(=O)(=O)c1ccc(Cl)cc1)C(=O)OCC(=O)N1CCOCC1 | 1.4%
35 | Cc1cc(C)c(C)c(S(=O)(=O)Nc2cccnc2)c1C | 1.4%
36 | OC(C#CCN1CCOCC1)(c1ccccc1)C1CCCCC1 (configuration not stated) | -2.4%
37 | CCCCc1nc(NCCN)c(C#N)c2c1CSC(C)(C)C2 | 108% (active)
38 | CCC1=C(OC(=O)N(CC)CC)N2C(=O)OC(=NCCc3c[nH]c4ccccc34)[C@]2(C)[C@H]2C1=CC[C@H]1C(=O)N(CC)C(=O)[C@H]12 | 0%
39 | CCc1cccc(NC(=O)COC(=O)c2cc(=O)c3ccccc3o2)c1 | 0.9%
40 | Cc1cc(C)c(NC(=O)c2oc3ccccc3c2COc2ccccc2)c(C)c1 | 1.5%
41 | OCCc1ccc(NCCc2ccco2)cc1 | -0.1%
42 | CCCC(=O)N1CCC1(C)C(=O)Nc1ccc(-n2cncn2)cc1 (configuration not stated) | -1.3%
43 | COc1ccc(-c2n[nH]c3c2CN(C(=O)c2ccc(F)cc2)CC3)cc1 | 1.2%
44 | O=C(COC(=O)c1ccc[nH]c1=O)Nc1ccc2c(c1)OC(F)(F)O2 | 3%
45 | c1ccc2c(C[n+]3csc4ccccc43)cccc2c1 | -1.7%
46 | O=C(c1ccc(N2CCCC2=O)cc1)N1CCN(c2ccc(C(F)(F)F)cc2[N+](=O)[O-])CC1 | 74.9% (active)
47 | O=C1CC(c2c(F)cccc2Cl)C(n2cncn2)C(O)=C1C1NCCc2ccccc21 (configuration not stated) | 5.6%
48 | O=C(c1cccc(F)c1)N1CCN(c2ccc([N+](=O)[O-])c3cccnc23)CC1 | 0.3%
49 | COc1ccc(N(Cc2ccc(N(C)C)cc2)C(=O)c2ccc(S(C)(=O)=O)cc2)cc1 | 0.5%
50 | Cc1cc(C(=O)CSc2nc(N)cc(=O)[nH]2)c(C)n1-c1cccc(F)c1 | 63.2% (active)
51 | O=c1c2[nH]c3ccc(Cl)cc3c2ncn1Cc1ccccn1 | 0.2%
52 | O=C(Nc1nnc(SCc2c(Cl)cccc2Cl)s1)C1CCCO1 (configuration not stated) | -1.4%

Row | Structure (SMILES) | inhibition
53 | CC(NC(=S)Nc1ccccc1)C(c1cccs1)N1CCOCC1 (configuration not stated) | 0.1%
54 | O=C(Nc1cccc(F)c1)NC1CCCCCCC1 | 46.7%
55 | O=C(O)CC/C(=C\c1cc2c(cc1Br)OCO2)c1nc2ccccc2s1 | 0.4%
56 | O=C(OC1CCOC1=O)c1cccc(S(=O)(=O)Nc2ccc(F)cc2)c1 (configuration not stated) | 2.8%
57 | COc1cccc(CNc2nc(NCc3ccccc3OC)nc3ccsc23)c1 | 94.6% (active)
58 | COc1ccc(CC(=O)NC2CCSc3ccccc32)cc1OC (configuration not stated) | -1.7%
59 | N#Cc1cccc(Nc2c3c(nc4ccccc24)CCCC3)c1 | 6.5%
60 | C[C@H](CO)N1C[C@H](C)[C@@H](CN(C)S(=O)(=O)c2ccc(F)cc2)Oc2ccc(NC(=O)CCC(F)(F)F)cc2C1=O | 0.8%
61 | COc1ccc(/C=C/C(=O)Nc2ccc(C34CC5CC(CC(O)(C5)C3)C4)cc2)cc1OC | -0.1%
62 | CCCCN1C(=O)C(=O)N(CC(=O)Nc2cccc(C(C)=O)c2)C1=O | 0.4%
63 | Cc1cc(C(=O)OCC(=O)Nc2nnc(C(C)C)s2)c2ccccc2n1 | 22.9%
64 | CN1CCN(CCCCOc2cccc3ccccc23)CC1 | -0.6%
65 | O=C(COc1ccc(F)cc1Br)NCC1COc2ccccc2O1 (configuration not stated) | 1.6%
66 | CCCC[C@@H]1CN=C(N)N1CCc1cc(C(F)(F)F)cc(C(F)(F)F)c1 | 88.5% (active)
67 | CCCCN1C(=O)C(CC(=O)NCc2cccs2)CC(C(=O)N2CCCCCC2)=C1C (configuration not stated) | -0.8%
68 | CS(=O)(=O)N(CC(=O)N1CCOCC1)c1cccc(Cl)c1Cl | -0.3%
69 | O=C(CCN1C(=O)/C(=C/c2cccs2)SC1=S)NNC(=O)c1cccc(O)c1 | 67.7% (active)
70 | CN(c1cccc(NC(=O)c2ccc(CN3CCc4ccccc4C3)cc2)c1)S(C)(=O)=O | 0%
71 | O=c1c(-c2ccc3c(c2)OCCO3)c(C(F)(F)F)oc2cc(O)cc(O)c12 | 89.4% (active)
72 | Cc1cc(F)ccc1N1CCC(N2CCN(C)C(CCO)C2)CC1 (configuration not stated) | 0%
73 | CS(=O)(=O)N(CC(=O)Nc1ccc(F)cc1)C1CCCCC1 | 1.1%
74 | Cc1ccc(C)c(S(=O)(=O)n2cnc3ccccc32)c1 | -3.1%
75 | CCOc1ccc(S(=O)(=O)NCCCn2ccnc2)cc1NC(C)=O | -0.5%
76 | Nc1[nH]c(C(=O)c2ccccc2)c(-c2ccc(Br)cc2)c1C(=O)NC1CC1 | 0.8%
77 | CCn1cc(CN2CCC(C(=O)Nc3cccc(-c4cccc(Cl)c4)c3)CC2)cn1 | -0.3%
78 | Cc1ccc(F)cc1NC(=O)Cc1nn(C)c(=O)c2ccccc12 | 69.1% (active)

Row | Structure (SMILES) | inhibition
79 | c1ccc2c(c1)C(=NC1CCCCC1)NC2=NC1CCCCC1 | 67.5% (active)
80 | COC(=O)CNC(c1ccccc1Cl)c1cc(Br)ccc1NC(=O)CCN1CCOCC1 (configuration not stated) | -1%
81 | COc1ccccc1N1CCN(Cc2ccc(OC)c3ccccc23)CC1 | 1.3%
82 | CN(C)CCCN1C(=O)CSC1c1ccc([N+](=O)[O-])cc1 (configuration not stated) | -0.2%
83 | CN(C)C(CNC(=O)c1cccc(S(=O)(=O)Nc2ccc(Br)cc2)c1)c1ccco1 (configuration not stated) | -0.5%
84 | O=C(NCc1ccncc1)C1CCCN(S(=O)(=O)c2ccc(Br)cc2)C1 (configuration not stated) | -0.9%
85 | O=C(CCl)Nc1ccc(Sc2ccc(NC(=O)CCl)cc2)cc1 | 6%
86 | N#C[C@]1(S(=O)(=O)c2ccccc2)C[C@@H]2ON=C(c3cccc(Br)c3)[C@@H]2C1 | 72.4% (active)
87 | CNC(=O)c1ccsc1NC(=O)c1ccc(S(=O)(=O)N2CCc3ccccc32)cc1 | 0.6%
88 | O=C(CSc1n[nH]c(-c2cccnc2)n1)Nc1ccc(Cl)cc1 | 1.2%
89 | Cc1cc(C)c2nc(NC(=O)C3CCCO3)sc2c1 (configuration not stated) | -9.1%
90 | CCN(CC)S(=O)(=O)c1ccc(N(C)CCc2ccc(OC)c(OC)c2)nc1 | -2%
91 | COc1ccc(CCOC(=O)CNC(=O)c2ccc(Cl)cc2Cl)cc1 | 1.4%
92 | c1ccc(CSCCc2ccncc2)cc1 | 4%
93 | Cc1cc(S(=O)(=O)N2CCOCC2)ccc1OCC(=O)Nc1cccc(C(F)(F)F)c1 | -0.9%
94 | Cc1oc2c(F)c(F)c(F)c(F)c2c1S(=O)(=O)Nc1cccc(C(F)(F)F)c1 | 83.3% (active)
95 | COC(=O)[C@@]12C[C@@H](CC(=O)NCc3cccc(C(F)(F)F)c3)C(=O)N(Cc3ccco3)C1=CCC(C)(C)C2 | -0.5%
96 | CCOC(=O)c1ccc(NC(=O)CS(=O)(=O)c2cn(CC)c3ccccc23)cc1 | 1%
97 | C/C(=N\Nc1ccc([N+](=O)[O-])cc1)c1ccc(-n2nncc2C(C)(C)C)cc1 | 20.4%
98 | COc1ccc(-n2c(C)cc(C(=O)CSc3nnc(-c4cccs4)o3)c2C)cc1 | 91% (active)
99 | COc1ccc(NC(C)=O)cc1NC(=O)CN1CCN(C2c3ccccc3-c3ccccc32)CC1 | -1.5%
100 | CCOc1ccc(OCC)c(NC(=O)CN(C)S(=O)(=O)c2cccc3nsnc23)c1 | -0.3%
101 | CCOC(=O)c1sc(=NC(=O)/C=C/c2cccs2)n(C)c1C | 1.4%
102 | CCOC(=O)c1c(NC(=O)C(C)Sc2c[nH]c3ccccc23)sc2c1CCC2 (configuration not stated) | 3.9%
